PubChem BioAssay (EPA / NIEHS)
Results filed as inconclusive are left out. Calls of active or inactive are those of the source. How the source made its calls, unless noted: active means hit-call score of the fitted dose curve at least 0.9, where 1 is the maximum; inactive means score below 0.9.

How the values were obtained:
[1] = ATG_TAL_CIS: Attagene CIS-FACTORIAL HepG2 Assay for human TAL Basal Promoter (AID 2282966); settings: HepG2 Attagene cis-factorial TAL promoter reporter; actives raise or lower the signal;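 further: background control endpoint measuring basal TAL promoter reporter mRNA not a specific factor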
Method in brief: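 Background-control endpoint: basal TAL promoter reporter transcripts in transiently transfected HepG2, measured 24 h after dosing. Read-out by RT-PCR with fluorescent primer extension and capillary electrophoresis; gain or loss of signal fitted relative to DMSO.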

[2] = ATG_TGFb_CIS: Attagene CIS-FACTORIAL HepG2 Assay for human Transforming Growth Factor (TGF) (AID 2282967); settings: HepG2 Attagene CIS TGFb reporter, mRNA transcription; actives raise or lower the signal
Method in brief: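 Cells were dosed for 24 hours, after which total RNA was reverse-transcribed and reporter sequences amplified, labeled and sized by capillary electrophoresis. Activity was fitted in both directions against DMSO.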

[3] = ATG_VDRE_CIS: Attagene CIS-FACTORIAL HepG2 Assay for human Vitamin D Receptor Element (VDRE) (AID 2282968); settings: HepG2 VDRE cis-reporter transcription, actives raise or lower the signal
Method in brief: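 Compounds were applied for 24 h to HepG2 cells transfected with promoter-regulated reporter units. Total RNA was reverse-transcribed, and reporter amplicons were fluorescently labelled and sized by capillary electrophoresis.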

[4] = target: Steroid hormone receptor ERR1 (Homo sapiens) (UniProt P11474); assay: ATG_ERRa_TRANS: Attagene TRANS-FACTORIAL HepG2 Assay for human Estrogen-Related Receptor alpha (ERRa) (AID 2282971; active means hit-call score of the fitted dose curve at least 0.9, where 1 is the maximum); settings: HepG2 Attagene TRANS reporter, ERRa transactivation
Method in brief: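 Reporter transcripts from ERRa-Gal4 chimera activity measured in transiently transfected human HepG2 cells 24 hours after dosing, using RT-PCR with 6-FAM primer extension, HpaI digestion and capillary electrophoresis; DMSO is baseline.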

[5] = target: X-box-binding protein 1 (Homo sapiens) (UniProt P17861); assay: ATG_Xbp1_CIS: Attagene CIS-FACTORIAL HepG2 Assay for human X-box Binding Protein 1 (XBP1) (AID 2282972); settings: HepG2 XBP1 cis-element reporter, Attagene multiplex; actives raise or lower the signal
Method in brief: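 Changes in reporter transcript abundance, read by RT-PCR and capillary electrophoresis, reflect endogenous transcription factor activity. Transfected HepG2 cells received compound for 24 hours; DMSO defined baseline for bidirectional analysis.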

[6] = ATG_M_19_TRANS: Attagene TRANS-FACTORIAL HepG2 Assay for M19 Transcription Factor (Internal Marker) (AID 2282974; active means hit-call score of the fitted dose curve at least 0.9, where 1 is the maximum); settings: HepG2 Attagene TRANS-FACTORIAL M19 internal marker reporter
Method in brief: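 Transfected HepG2 (GAL4-UAS MRTUs), 24 h compound, TriZol RNA, DNase-treated RT, reporter PCR, FAM label, HpaI digest, CE fluorescence; gain vs DMSO.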

[7] = ATG_GAL4_TRANS: Attagene TRANS-FACTORIAL HepG2 Assay for GAL4 (Internal Marker) (AID 2282976; active means hit-call score of the fitted dose curve at least 0.9, where 1 is the maximum); settings: HepG2 Attagene TRANS GAL4 internal marker reporter
Method in brief: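 In transfected human HepG2 liver cells dosed 24 h, GAL4 reporter mRNA serves as a baseline marker. Detection by RT-PCR with fluorescent capillary electrophoresis, activity fitted upward relative to DMSO.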

[8] = target: Estrogen-related receptor gamma (Homo sapiens) (UniProt P62508); assay: ATG_ERRg_TRANS: Attagene TRANS-FACTORIAL HepG2 Assay for human Estrogen-Related Receptor gamma (ERRg) (AID 2282977; active means hit-call score of the fitted dose curve at least 0.9, where 1 is the maximum;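 further: hits increase reporter signal over DMSO so potencies reflect activators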); settings: HepG2 Attagene TRANS reporter, ERRg transactivation
Method in brief: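 Exogenous NR-Gal4 chimera activity measured as reporter transcript induction after 24 h in transiently transfected HepG2 cells. RNA reverse-transcribed, PCR-amplified, 6-FAM-labelled and resolved by capillary electrophoresis; increase over DMSO baseline.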

[9] = target: Estrogen receptor (Homo sapiens) (UniProt P03372); assay: ATG_ERa_TRANS: Attagene TRANS-FACTORIAL HepG2 Assay for human Estrogen Receptor alpha (ERa) (AID 2282970; active means hit-call score of the fitted dose curve at least 0.9, where 1 is the maximum); settings: HepG2 Attagene TRANS ERa GAL4 reporter, mRNA
Method in brief: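 Reporter transcripts were measured 24 h after dosing by RT-PCR with fluorescent primer extension and capillary electrophoresis. The system is transiently transfected HepG2 expressing exogenous NR-Gal4 chimeras driving GAL4-UAS reporters; DMSO is the baseline.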

[10] = target: Nuclear receptor subfamily 1 group I member 3 (Homo sapiens) (UniProt Q14994); assay: ATG_CAR_TRANS: Attagene TRANS-FACTORIAL HepG2 Assay for human Constitutive Androstane Receptor (CAR) (AID 2282969; active means hit-call score of the fitted dose curve at least 0.9, where 1 is the maximum;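 further: activators raise reporter mRNA above DMSO so AC50 marks induction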); settings: HepG2 Attagene TRANS-FACTORIAL CAR reporter
Method in brief: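 Transiently transfected HepG2, multiplex TRANS reporters (CAR-Gal4 chimera driving GAL4-UAS reporter). 24 h dosing. Readout: reporter transcript by RT-PCR + capillary electrophoresis, fluorescence intensity; positive direction vs DMSO.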

Measured: AC50

Chain of Estrogen-related receptor gamma (Homo sapiens) (P62508 whole entry, looked up, the tested form may be a part): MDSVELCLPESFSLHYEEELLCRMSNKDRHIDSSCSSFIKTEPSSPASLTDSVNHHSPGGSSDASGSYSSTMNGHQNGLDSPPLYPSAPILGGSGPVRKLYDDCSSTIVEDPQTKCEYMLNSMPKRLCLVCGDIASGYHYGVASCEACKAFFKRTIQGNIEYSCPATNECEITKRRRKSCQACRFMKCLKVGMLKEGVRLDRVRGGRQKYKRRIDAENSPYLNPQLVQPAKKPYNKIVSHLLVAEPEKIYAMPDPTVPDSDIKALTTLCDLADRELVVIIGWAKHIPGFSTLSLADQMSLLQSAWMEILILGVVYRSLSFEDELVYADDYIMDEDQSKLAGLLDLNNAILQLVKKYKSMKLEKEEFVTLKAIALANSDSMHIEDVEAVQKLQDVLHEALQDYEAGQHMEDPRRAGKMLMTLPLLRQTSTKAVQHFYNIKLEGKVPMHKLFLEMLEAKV
Chain of Estrogen receptor (Homo sapiens) (P03372 whole entry, looked up, the tested form may be a part): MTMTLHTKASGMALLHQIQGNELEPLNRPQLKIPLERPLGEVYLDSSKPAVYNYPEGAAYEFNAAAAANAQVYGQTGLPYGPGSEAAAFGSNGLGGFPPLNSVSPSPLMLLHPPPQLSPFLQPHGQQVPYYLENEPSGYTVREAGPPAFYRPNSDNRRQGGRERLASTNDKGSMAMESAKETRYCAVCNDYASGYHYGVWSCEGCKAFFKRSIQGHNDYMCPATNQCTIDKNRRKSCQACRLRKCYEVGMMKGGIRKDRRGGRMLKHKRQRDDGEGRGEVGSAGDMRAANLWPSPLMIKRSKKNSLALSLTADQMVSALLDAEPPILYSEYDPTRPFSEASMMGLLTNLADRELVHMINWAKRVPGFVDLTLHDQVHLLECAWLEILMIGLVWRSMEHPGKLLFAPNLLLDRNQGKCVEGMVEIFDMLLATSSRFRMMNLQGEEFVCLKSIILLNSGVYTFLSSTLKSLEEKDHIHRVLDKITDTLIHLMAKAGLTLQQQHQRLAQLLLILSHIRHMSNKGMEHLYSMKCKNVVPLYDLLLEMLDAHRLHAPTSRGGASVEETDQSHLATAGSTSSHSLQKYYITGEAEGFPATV
Chain of Steroid hormone receptor ERR1 (Homo sapiens) (P11474 whole entry, looked up, the tested form may be a part): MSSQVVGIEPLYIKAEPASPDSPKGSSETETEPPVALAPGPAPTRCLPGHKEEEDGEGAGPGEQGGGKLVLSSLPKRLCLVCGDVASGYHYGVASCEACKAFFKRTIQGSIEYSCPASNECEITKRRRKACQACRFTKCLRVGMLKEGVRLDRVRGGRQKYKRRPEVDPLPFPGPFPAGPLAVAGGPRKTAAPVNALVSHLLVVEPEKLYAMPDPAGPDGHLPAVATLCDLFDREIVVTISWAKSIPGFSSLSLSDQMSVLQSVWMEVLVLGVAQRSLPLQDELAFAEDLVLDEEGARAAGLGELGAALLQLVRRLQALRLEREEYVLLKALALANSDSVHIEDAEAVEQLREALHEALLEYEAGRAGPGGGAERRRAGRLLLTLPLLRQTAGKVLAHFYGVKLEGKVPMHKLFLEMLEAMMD
Chain of X-box-binding protein 1 (Homo sapiens) (P17861 whole entry, looked up): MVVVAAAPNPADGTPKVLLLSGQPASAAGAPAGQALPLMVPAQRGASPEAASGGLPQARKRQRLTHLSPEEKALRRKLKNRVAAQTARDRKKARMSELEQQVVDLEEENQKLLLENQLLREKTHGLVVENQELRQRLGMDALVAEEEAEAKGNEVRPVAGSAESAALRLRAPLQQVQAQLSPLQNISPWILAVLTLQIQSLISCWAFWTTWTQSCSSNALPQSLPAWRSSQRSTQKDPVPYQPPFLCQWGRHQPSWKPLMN
Chain of Nuclear receptor subfamily 1 group I member 3 (Homo sapiens) (Q14994 whole entry, looked up, the tested form may be a part): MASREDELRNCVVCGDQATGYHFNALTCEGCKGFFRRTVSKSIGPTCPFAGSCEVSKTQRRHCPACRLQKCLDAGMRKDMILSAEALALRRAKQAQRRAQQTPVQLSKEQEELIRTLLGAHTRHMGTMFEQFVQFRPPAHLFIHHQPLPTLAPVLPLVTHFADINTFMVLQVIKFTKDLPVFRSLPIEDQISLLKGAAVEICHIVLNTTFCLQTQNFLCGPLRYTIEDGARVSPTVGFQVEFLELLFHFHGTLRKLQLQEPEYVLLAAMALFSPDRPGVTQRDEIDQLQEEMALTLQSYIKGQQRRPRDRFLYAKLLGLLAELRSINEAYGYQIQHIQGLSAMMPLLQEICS

COCCc1ccc(OCC(O)CNC(C)C)cc1 (stereo unspecified)
inactive: [1] | [2] | [3] | [4] | [5] | [6]

CC(C)(N=C=O)c1cccc(C(C)(C)N=C=O)c1
not listed: [6] | [9] | [10]
inactive: all other assays above

COc1ccc(CCN2CCC(Nc3nc4ccccc4n3Cc3ccc(F)cc3)CC2)cc1
not listed: [6] | [9] | [10]
inactive: all other assays above

Nc1c(S(=O)(=O)O)cc(Br)c2c1C(=O)c1ccccc1C2=O
active: [3] 72.4 µM
inactive: [1] | [2] | [9]

CCC1(c2ccccc2)C(=O)NCNC1=O
inactive: [1] | [2] | [3] | [5]

O=C(O)CCCCCCCCCCCC(=O)O
inactive: [1] | [2] | [3] | [4] | [5]

CC(C)(C)C1=CC(=O)C(C(C)(C)C)=CC1=O
active: [3] 19.7 µM | [10] 20.1 µM
inactive: [1] | [2] | [8]

CCCC[O][Al]([O]CCCC)[O]CCCC
inactive: [1] | [2] | [3] | [5]

CC(C)(C)CC(C)(C)c1ccc(OCCOCC[N+](C)(C)Cc2ccccc2)cc1
not listed: [10]
inactive: all other assays above

Cc1cc(S(=O)(=O)O)ccc1N=Nc1c(O)ccc2ccccc12
active: [2] 4.96 µM
not listed: [7] | [9] | [10]
inactive: all other assays above

Clc1cc(Cl)c(-c2c(Cl)c(Cl)cc(Cl)c2Cl)cc1Cl
inactive: [1] | [2] | [3] | [4] | [5]

CCCCC1(COC(=O)CCC(=O)O)C(=O)N(c2ccccc2)N(c2ccccc2)C1=O
inactive: [1] | [2] | [3] | [9] | [5]

CCCCCCCCCCCC(=O)OCC(O)CO (stereo unspecified)
inactive: [1] | [2] | [3] | [9] | [5]

OCCCCC(O)CO (stereo unspecified)
not listed: [8] | [9] | [10]
inactive: all other assays above

CCCCCCCCCCCC(=O)OC[C@@H](O)[C@H]1OC[C@H](O)[C@H]1O
not listed: [7] | [9] | [10]
inactive: all other assays above

CS(=O)(=O)c1ccc(Cl)cc1
not listed: [6] | [9] | [10]
inactive: all other assays above

C=C(C)C(=O)OCCOC1CC2CC1C1C=CCC21 (stereo unspecified)
inactive: [1] | [2] | [3] | [4] | [5] | [7]

CC1CC(O)CC(C)(C)C1 (stereo unspecified)
inactive: [1] | [2] | [3] | [4] | [5] | [6]

Nc1c(Cl)cc(Cl)cc1[N+](=O)[O-]
inactive: [1] | [2] | [3] | [9] | [7]

CCCCCCOC(=O)C(C)C
inactive: [1] | [2] | [3] | [4] | [5] | [8]

CC(=O)Nc1ccc(C(=O)CCl)cc1
inactive: [1] | [2]
active: [3] 8.84 µM | [5] 7.85 µM

CN(c1nccc(=O)[nH]1)C1CCN(c2nc3ccccc3n2Cc2ccc(F)cc2)CC1
inactive: [1] | [2] | [9] | [5] | [7]
active: [3] 9.35 µM

CCCCCCC(C)Nc1ccc(Nc2ccccc2)cc1 (stereo unspecified)
inactive: [1] | [2] | [5]
active: [3] 2.32 µM

CSc1c(Cl)c(Cl)c(Cl)c(Cl)c1Cl
active: [5] 136 µM
inactive: [1] | [2] | [3]

C=CC(=C)CCCC(C)(C)OC(C)=O
inactive: [1] | [2] | [3] | [4]

CN(C)C(=O)Nc1ccc(Oc2ccc(Cl)cc2)cc1
inactive: [1] | [2] | [3] | [5]

CN1C(=O)c2ccccc2C1=O
not listed: [6] | [9] | [10]
inactive: all other assays above

CCCCCCCCCC(C)C=O (stereo unspecified)
inactive: [1] | [2] | [3] | [5] | [6]

CC(=O)O[C@@H]1C[C@@H]2CC[C@@]1(C)C2(C)C
inactive: [1] | [2] | [3] | [5] | [6]

CCC1(C)NC(=O)NC1=O (stereo unspecified)
inactive: [1] | [2] | [3] | [5] | [6]

C=C(CC(=O)O)C(=O)O
inactive: [1] | [2] | [3] | [5] | [7]

CCCCCC(C)=O
inactive: [1] | [2] | [3] | [5] | [6] | [8]
